# Unmarked numbers belong to inactive results. Results filed as inconclusive are left out. Where a call stands in place of a potency, no number is given. Calls of active or inactive are those of the source. Calls follow the shape of the dose curve; as a rule, active = well fitted curve in the direction sought with a large enough effect; inconclusive = small, poorly fitted or top-dose-only effect, or another doubt; inactive = no such curve, though single readings can be large; an effect the other way counts as inactive or inconclusive.
# Legend:
# [1] = HepG2 cells viability qHTS for Zika virus inhibitors (AID 1347168)
# Outline: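 Compounds were tested in concentration series on cells grown in DMEM containing 4% FBS. After 24 to 48 hours, cellular ATP was measured by luminescence with CellTiter Glo.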
# [2] = qHTS to identify inhibitors of the type 1 interferon - major histocompatibility complex class I in skeletal muscle: primary screen against the NCATS LOPAC collection (AID 1347405);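 also: lytic HiBiT luminescence reporting HLA-B protein level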
# Outline: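 Cells: C25cl48 human myoblasts, HiBiT-tagged HLA-B*08:01, stimulated with IFN-beta 4.0 ng/ml. Compounds are titrated 1:4.3 over 7 points from 46 uM final and incubated 24 hrs; endogenous MHC class I is quantified by HiBiT lytic luminescence.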
# [3] = qHTS for inhibitors of adenylyl cyclases using a fission yeast platform: a pilot screen against the NCATS LOPAC library (AID 1347410)
# Outline: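 GFP from fbp1-GFP reporter, read by Acumen laser cytometry, indicates AC inhibition in fission yeast expressing AC9, GNAS and PDE4D2. Cells grown 18 h in the dark at 30C with compounds, final up to 57 uM.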
# [4] = Validation qHTS assay for inhibitors of Activation Induced Cytidine Deaminase (AID): UDG Counterscreen signal (AID 1347427)
# Outline: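 Counterscreen read of UDG activity (2 U/mL, 4/3x) in the FRET deamination format with AID (1 uM, 4/3x), DJC20/DJC23 substrates (250 nM, 4x), 4 h at room temperature. NaOH stop, fluorescence at 560 ex/665 em.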
# [5] = target: Single-stranded DNA cytosine deaminase (Homo sapiens) (UniProt Q9GZX7); test: Validation qHTS assay for inhibitors of Activation Induced Cytidine Deaminase (AID): AID signal (AID 1347429)
# Single-stranded DNA cytosine deaminase (Homo sapiens), sequence (Q9GZX7 whole entry, looked up): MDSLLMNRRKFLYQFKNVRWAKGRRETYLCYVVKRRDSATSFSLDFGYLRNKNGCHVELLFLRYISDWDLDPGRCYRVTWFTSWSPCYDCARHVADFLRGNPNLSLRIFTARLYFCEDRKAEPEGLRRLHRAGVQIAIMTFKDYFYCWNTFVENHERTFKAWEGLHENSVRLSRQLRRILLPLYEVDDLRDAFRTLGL
# Outline: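 In this coupled qHTS, AID deaminates a FRET-labelled ssDNA substrate in the presence of UDG over 4 hr at room temperature. Compounds span up to 114 uM final.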
# [6] = target: Calcium and integrin-binding protein 1 (Homo sapiens) (UniProt Q99828); test: Validation qHTS for Identification of Calcium Integrin Binding protein 1 (CIB1) Competitor (AID 1508618)
# Calcium and integrin-binding protein 1 (Homo sapiens), sequence (Q99828 whole entry, looked up): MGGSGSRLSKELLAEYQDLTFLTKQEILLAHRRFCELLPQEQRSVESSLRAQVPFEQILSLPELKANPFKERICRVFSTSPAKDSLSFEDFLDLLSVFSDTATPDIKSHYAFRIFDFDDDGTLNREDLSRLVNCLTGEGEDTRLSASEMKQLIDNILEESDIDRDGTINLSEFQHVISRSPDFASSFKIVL
# Outline: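 In this qHTS validation, the LOPAC set (up to 114 uM) was tested for blocking CIB1 binding to a fluorescein-tagged alphaIIb peptide, with FP detection at 480/540 nm.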
# [7] = target: Calcium and integrin-binding protein 1 (Homo sapiens) (UniProt Q99828); test: Confirmatory qHTS for Identification of Calcium Integrin Binding Protein 1 (CIB1) Competitor (AID 1508617); conditions: CIB1 binding competition assay, biochemical qHTS; also: potency is read from the fitted curve at half-maximal effect; nearly all actives have a fitted effect of over 65% in size
# Outline: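 Binding competition between test compounds and fluorescent alphaIIb peptide for 1 uM CIB1-GST is monitored by FP at 480/540 nm. Final compound range is up to 114 uM; unlabeled peptide serves as reference competitor.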
# [8] = Confirmatory qHTS for small molecule stabilizers of the endoplasmic reticulum resident proteome: Secreted ER Calcium Modulated Protein (SERCaMP) assay (AID 1508628); also: nearly all actives have a fitted effect of over 40% in size; also: potency is read from the fitted curve at half-maximal effect
# Outline: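 We seeded SH-SY5Y-GLuc-SERCaMP cells, added compounds (three concentrations in the primary run, eleven up to 76.6 uM in confirmation), incubated 16 h, depleted ER calcium with thapsigargin, and read luciferase 4 h later.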
# [9] = Counterscreen qHTS for small molecule stabilizers of the endoplasmic reticulum resident proteome: GLuc-NoTag assay (AID 1508627);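 also: SH-SY5Y cells given compound then 100 nM thapsigargin to empty ER calcium; series mostly up to about 76 µM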
# Outline: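 Luminescence of Gaussia luciferase secreted into the medium (coelenterazine, 0.07x final, unlysed cells) was the read-out. Human SH-SY5Y neuroblastoma cells constitutively secreting untagged GLuc received compound for 19 h, then 100 nM thapsigargin for 4 h.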
# [10] = Cell Viability qHTS for small molecule stabilizers of the endoplasmic reticulum resident proteome (AID 1508629); conditions: cell viability counter-screen, 100 nM thapsigargin for final 4 h;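 also: human SH-SY5Y neuroblastoma cells carrying the GLuc-SERCaMP reporter; compound exposure about 46 h in total before the viability read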
# From the text: Assay Provider: Brandon K. Harvey Ph.D.
# National Institute on Drug Abuse, National Institutes of Health, Baltimore, MD
# Endoplasmic reticulum (ER) dysregulation is associated with human pathologies including neurodegenerative, cardiovascular, muscular, and diabetic conditions. Maintenance of ER calcium is critical for functions of the ER and its depletion can lead to loss of ER resident proteins, in a process termed exodosis. Therapeutic compounds capable of attenuating the redistribution of ER proteins under pathological conditions may slow or stop disease progression. To identify such compounds, we performed a quantitative high-throughput screen (qHTS) using the SERCaMP assay, which monitors secretion of ER resident proteins triggered by calcium depletion.
# SERCaMP was initially developed as a reporter of ER calcium homeostasis using a Gaussia luciferase with a modified signal peptide and carboxy-terminus (GLuc-SERCaMP), modifications that confer secretion of the reporter in response to ER calcium depletion (Henderson et al., 2014). […]
# 9; Detection; Luminescence; ViewLux imaging system […]
# 7; Cell viability was measured using the CellTiter-Glo Luminescent Cell Viability Assay (Promega). […]
# 9; Luminescence was measured using a ViewLux CCD imaging system (Perkin Elmer) equipped with clear filters.
structure (smiles),measurement,setting,value
CO[C@H]1C[C@H](O[C@@H]2/C(C)=C/C[C@@H]3C[C@@H](C[C@]4(CC[C@H](C)[C@@H](C5CCCCC5)O4)O3)OC(=O)[C@@H]3C=C(C)/C(=N/O)[C@H]4OC/C(=C\C=C\[C@@H]2C)[C@]43O)O[C@@H](C)[C@@H]1O,outcome,[1],inactive
O=C(O)Cc1cc(I)c(Oc2ccc(O)c(I)c2)c(I)c1,outcome,[1],inactive
Oc1ccc(/C=C/c2cc(O)cc(O)c2)cc1,outcome,[2],inactive
same,outcome,[3],inactive
same,outcome,[4],inactive
same,outcome,[5],inactive
same,outcome,[6],inactive
O=C1c2ccccc2C(=O)c2c1ccc(O)c2O,Potency,[7],17.8 µM (active)
Cc1cc(-c2ccc(N=Nc3ccc4c(S(=O)(=O)O)cc(S(=O)(=O)O)c(N)c4c3O)c(C)c2)ccc1N=Nc1ccc2c(S(=O)(=O)O)cc(S(=O)(=O)O)c(N)c2c1O,Potency,[8],31.6 µM (active)
C[C@@](Cc1ccc(O)c(O)c1)(NN)C(=O)O,outcome,[9],inactive
same,Potency,[8],inactive
same,max response,[10],-4.61%
